SMN2 splice enh: increases expression of the SMN2 splice variant. Potency, µM (top dose mostly 46.1 µM), for the others: at the top dose activity change, positive = activation, most hits filed as activators. HEK293 SMN2-luciferase splicing reporter, luminescence, 30-36 h. 210,000 tested, 2.8% active; further: % of control where 0% means no effect; nearly all actives have a fitted effect of over 55% in size
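HEK293 cells carry an SMN2 […]–luciferase reporter in which exon 7 inclusion puts luciferase in frame. Cells were plated 10-12 h before compound addition, then incubated 30-36 h at 37C. ONE-Glo luminescence was read; sodium butyrate at 4.5 mM final served as control.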
FLuc modulator: firefly luciferase modulation, counter-screen for miR-21 project; purified FLuc, Km substrates, luminescence inhibition; Potency, µM (series often up to 57.5 µM), for inactives: top-dose activity change, negative = inhibition, most hits filed as inhibitors; 360,000 tested, 6.9% active;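 further: plate controls were vehicle for no effect and reference inhibitor for full effect; nearly all actives have a fitted effect of over 55% in size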
Target sequence (P08659 whole entry, looked up): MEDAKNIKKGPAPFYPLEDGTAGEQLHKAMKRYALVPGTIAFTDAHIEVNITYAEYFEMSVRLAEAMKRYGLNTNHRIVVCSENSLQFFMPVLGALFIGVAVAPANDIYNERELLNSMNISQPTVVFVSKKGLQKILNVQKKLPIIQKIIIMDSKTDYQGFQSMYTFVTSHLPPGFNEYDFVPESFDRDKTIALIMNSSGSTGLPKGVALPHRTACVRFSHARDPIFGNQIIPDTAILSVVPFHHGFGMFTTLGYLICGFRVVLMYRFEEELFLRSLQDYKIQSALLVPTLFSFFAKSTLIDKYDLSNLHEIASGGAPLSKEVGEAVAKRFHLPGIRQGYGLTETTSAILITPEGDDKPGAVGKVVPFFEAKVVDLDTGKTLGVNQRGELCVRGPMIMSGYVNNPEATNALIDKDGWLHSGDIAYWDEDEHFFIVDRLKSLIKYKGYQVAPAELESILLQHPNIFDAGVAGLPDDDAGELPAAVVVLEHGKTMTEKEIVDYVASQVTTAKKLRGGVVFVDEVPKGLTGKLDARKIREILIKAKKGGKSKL
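Biochemical qHTS of compounds, final roughly 60 µM downward over six points, against 10 nM purified firefly luciferase using Km concentrations of substrates (10 uM D-luciferin, 10 uM ATP) in Tris acetate pH 7.5 buffer; luminescence output.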
KinaseGlo FLuc: counter-screen: inhibitors of Kinase-Glo firefly luciferase | Q27757 | Kinase-Glo luciferase, ATP luminescence, 8 min | Potency, µM (highest dose often 38.3 µM), for the others: top-dose activity change, negative = inhibition, actives largely listed as inhibitors | 200,000 tested, 0.28% active | AID 1379; further: on the % scale 0 is the no-effect control and ±100 the full control effect; nearly all actives have a fitted effect of over 60% in size
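Substrate mix (final 50 mM imidazole pH 7.2, 50 mM KCl, 7 mM MgCl2, 10 uM ATP, 0.01% Tween 20, 0.05% BSA) plus pin-tool compound, then Kinase-Glo detection mix; 8 min ambient, luminescence read.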
NPC1 prom act: activators of NPC1 promoter; Potency, µM (titrated, usually from 9.22 µM), for inactives: at the highest dose activation, actives largely listed as activators; 320,000 tested, 2.4% active; Huh7 NPC1 promoter luciferase reporter, 24 h; further: % of control where 0% means no effect; nearly all actives have a fitted effect of over 60% in size
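Compounds in DMSO were transferred onto Huh7 NPC1-luciferase reporter cells pre-incubated 2 h; after 24 h at 37 °C, Amplite reagent was dispensed and luminescence recorded 10 min later.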
Rab9 promoter act: activates the Rab9 promoter; Huh7 Rab9 promoter-luciferase reporter, luminescence, 24 h; Potency, µM (highest dose often 9.22 µM), for the others: at the top dose activation, negative = inhibition, hits mostly activators; 320,000 tested, 2.8% active; AID 485297; further: % of control where 0% means no effect; nearly all actives have a fitted effect of over 60% in size
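Promoter activation is measured as luciferase luminescence in Huh7 cells stably transfected with a Rab9 promoter–luciferase construct, following 24 h compound exposure at 37 °C and 10 min reagent incubation at ambient temperature.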
ELG1 genotox: genotoxicity induction in ELG1-luciferase HEK293T cells. HEK293T ELG1-luciferase reporter, luminescence, 16 h. Potency, µM (top dose mostly 46 µM), inactives show top-dose activity change, positive = activation, hits mostly activators. 330,000 tested, 1.3% active; further: % of control where 0% means no effect; nearly all actives have a fitted effect of over 60% in size
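ELG1-luciferase HEK293T cells, 2,000/well; compound pinned in; 16 hr, 37 °C, 5% CO2; ONE-Glo, 30 min RT; luminescence on CCD imager.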
* = called active by the depositor; [ ] = another dose, or the depositor's remark. Only some compounds are listed: those with a hit (about 7.4% of all), similar ones and a draw of the others. The call rests on the fitted dose curve; in most records, active means well fitted curve in the direction sought with a large enough effect; inconclusive means small, poorly fitted or top-dose-only effect, or another doubt; inactive means no such curve, though single readings can be large; an effect the other way counts as inactive or inconclusive. Potency means the concentration at half of the fitted maximal effect.

How did CCN(c1ccc(NC(=O)COC(=O)C(C)N=C2NS(=O)(=O)c3ccccc32)cc1)C(C)C (configuration not stated) do in these assays?
FLuc modulator: -19.2%; NPC1 prom act: -0.9%; Rab9 promoter act: 9.5%; ELG1 genotox: 3.2%

How did O=C(COC(=O)CCC(=O)c1ccc2c(c1)OCCO2)NCc1ccc2c(c1)OCO2 do in these assays?
SMN2 splice enh: 8.4%; FLuc modulator: 10.7µM*; KinaseGlo FLuc: 1.2%; NPC1 prom act: -0.9%; Rab9 promoter act: 4.8%; ELG1 genotox: 9.7%

Results for Cc1c(C(=O)O)cnc2cc(-c3ccc(Cl)cc3)nn12 ?
SMN2 splice enh: 11.2µM*; FLuc modulator: 9.53µM*; KinaseGlo FLuc: -3.7%; NPC1 prom act: inconclusive; Rab9 promoter act: inconclusive; ELG1 genotox: inconclusive

How did COc1ccc(CNC(=O)c2cc3ccccn3n2)cc1OC do in these assays?
FLuc modulator: -3.9%

How did Cc1ccc(S(=O)(=O)N2CCN(C(=O)[C@H](Cc3ccccc3)NC(=O)c3ccco3)CC2)cc1C do in these assays?
FLuc modulator: -3.2%; NPC1 prom act: -3.9%; Rab9 promoter act: 1.6%; ELG1 genotox: -5.2%

What do the screens show for `COc1ccc(CN(C(=O)c2ccco2)c2ccc(Br)cc2)cc1OC`?
SMN2 splice enh: -20.5%; FLuc modulator: 1.0%; KinaseGlo FLuc: 11.6%; NPC1 prom act: 0.9%; Rab9 promoter act: -4.6%; ELG1 genotox: -2.2%

How did COc1ccc(-c2cc(C(=O)N(C)CC(=O)Nc3cccc(F)c3)c3ccccc3n2)cc1 do in these assays?
FLuc modulator: 19µM*; NPC1 prom act: -0.5%; Rab9 promoter act: -4.1%; ELG1 genotox: -11.6%

What do the screens show for `NS(=O)(=O)c1ccc(NC(=S)N2CCN(C(=O)C3CCCO3)CC2)cc1` (configuration not stated)?
FLuc modulator: 4.78µM*; NPC1 prom act: 16.4%; Rab9 promoter act: 0.0%; ELG1 genotox: -12.7%

How did CCOC(=O)C1=NN(c2ccc(Cl)cc2)C(=O)C1 do in these assays?
FLuc modulator: 9.53µM*; NPC1 prom act: inconclusive; Rab9 promoter act: inconclusive; ELG1 genotox: inconclusive

What do the screens show for `CC1(C)COCN1COC1CCCCC1`?
SMN2 splice enh: -8.5%[9.22 µM]; KinaseGlo FLuc: -4.6%[7.66 µM]

Results for O=C(CNC(=O)c1ccccc1C(=O)O)c1ccccc1 ?
SMN2 splice enh: -7.7%; FLuc modulator: 12µM*; KinaseGlo FLuc: 0.0%; NPC1 prom act: 2.82µM*; Rab9 promoter act: 3.55µM*; ELG1 genotox: inconclusive

What do the screens show for `Cc1cccn2c(=O)c3cc(C(=O)NC4CCCC4)c(=N)n(CCCN4CCOCC4)c3nc12`?
FLuc modulator: 0.2%; NPC1 prom act: -7.1%; Rab9 promoter act: -11.2%; ELG1 genotox: 0.7%

Results for Cc1ccn2c(Nc3ccc4c(c3)OCCO4)c(-c3ccccc3O)nc2c1 ?
SMN2 splice enh: 5.1%; FLuc modulator: inconclusive

What do the screens show for `COc1cccc(/C=N/Nc2ccnc(=O)[nH]2)c1O`?
FLuc modulator: 16.9µM*; NPC1 prom act: -22.2%; Rab9 promoter act: -19.9%; ELG1 genotox: 11.1%

How did Cc1ccc(Nc2nc3nonc3[nH]c2=O)cc1Cl do in these assays?
SMN2 splice enh: -73.6%; FLuc modulator: 21.3µM*; KinaseGlo FLuc: -1.0%; NPC1 prom act: 9.2%; Rab9 promoter act: 2.2%; ELG1 genotox: -16.0%

Results for CCOC(=O)c1[nH]c(C)c(C(=O)Nc2ccc3c(c2)OCCO3)c1C ?
SMN2 splice enh: 13.2%; FLuc modulator: inconclusive; KinaseGlo FLuc: -1.3%; NPC1 prom act: 12.1%; Rab9 promoter act: 10.1%; ELG1 genotox: 12.3%

How did Cc1ccc(-c2cc(C(=O)N3CCc4ccccc4C3)[nH]n2)cc1C do in these assays?
FLuc modulator: -11.2%; NPC1 prom act: 13.0%; Rab9 promoter act: -0.7%; ELG1 genotox: 14.5%

What do the screens show for `CC(C(=O)NC1CCCCC1)N1CCN(S(=O)(=O)c2cccs2)CC1` (configuration not stated)?
NPC1 prom act: -5.4%; Rab9 promoter act: -1.4%; ELG1 genotox: 1.6%

What do the screens show for `CC(=C/c1ccco1)/C=N/NC(=O)CSc1nnc(SCc2ccc(C)cc2)s1`?
SMN2 splice enh: -12.5%; FLuc modulator: 2.69µM*; KinaseGlo FLuc: -0.6%; NPC1 prom act: -0.3%; Rab9 promoter act: -4.2%; ELG1 genotox: 3.4%

Screens: PubChem BioAssay, National Center for Advancing Translational Sciences (NCATS)
